Key:
[1] = molecular target: T1, Serine/threonine-protein kinase D2 (Homo sapiens) (UniProt Q9BZL6); details: at 1 µM;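 also: mean value of PRKD2 inhibition, from the GSK PKIS screening panel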
T1 sequence (whole entry): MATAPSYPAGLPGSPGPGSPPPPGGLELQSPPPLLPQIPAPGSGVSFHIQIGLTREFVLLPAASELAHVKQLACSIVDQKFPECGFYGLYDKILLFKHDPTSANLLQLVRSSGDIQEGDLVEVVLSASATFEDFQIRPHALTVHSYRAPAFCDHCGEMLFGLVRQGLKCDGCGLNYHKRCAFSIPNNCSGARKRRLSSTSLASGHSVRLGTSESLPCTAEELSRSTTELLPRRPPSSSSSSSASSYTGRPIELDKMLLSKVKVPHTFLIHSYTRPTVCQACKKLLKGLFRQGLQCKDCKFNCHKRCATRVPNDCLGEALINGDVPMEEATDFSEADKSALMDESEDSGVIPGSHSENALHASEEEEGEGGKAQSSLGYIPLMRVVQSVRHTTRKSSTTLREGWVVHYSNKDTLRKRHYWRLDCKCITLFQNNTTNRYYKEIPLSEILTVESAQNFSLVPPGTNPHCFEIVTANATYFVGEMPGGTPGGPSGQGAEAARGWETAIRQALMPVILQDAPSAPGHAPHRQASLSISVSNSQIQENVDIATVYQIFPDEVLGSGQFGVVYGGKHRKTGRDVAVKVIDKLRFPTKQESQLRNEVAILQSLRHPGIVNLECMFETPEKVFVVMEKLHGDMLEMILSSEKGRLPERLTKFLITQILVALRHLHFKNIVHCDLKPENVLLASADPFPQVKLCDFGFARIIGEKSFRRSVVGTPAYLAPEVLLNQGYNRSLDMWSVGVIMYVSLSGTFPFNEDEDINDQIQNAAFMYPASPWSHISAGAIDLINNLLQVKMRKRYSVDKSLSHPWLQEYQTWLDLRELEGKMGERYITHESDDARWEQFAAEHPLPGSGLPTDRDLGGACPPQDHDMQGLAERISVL

[2] = molecular target: T2, Serine/threonine-protein kinase D3 (Homo sapiens) (UniProt O94806); details: at 0.1 µM
T2 sequence (whole entry): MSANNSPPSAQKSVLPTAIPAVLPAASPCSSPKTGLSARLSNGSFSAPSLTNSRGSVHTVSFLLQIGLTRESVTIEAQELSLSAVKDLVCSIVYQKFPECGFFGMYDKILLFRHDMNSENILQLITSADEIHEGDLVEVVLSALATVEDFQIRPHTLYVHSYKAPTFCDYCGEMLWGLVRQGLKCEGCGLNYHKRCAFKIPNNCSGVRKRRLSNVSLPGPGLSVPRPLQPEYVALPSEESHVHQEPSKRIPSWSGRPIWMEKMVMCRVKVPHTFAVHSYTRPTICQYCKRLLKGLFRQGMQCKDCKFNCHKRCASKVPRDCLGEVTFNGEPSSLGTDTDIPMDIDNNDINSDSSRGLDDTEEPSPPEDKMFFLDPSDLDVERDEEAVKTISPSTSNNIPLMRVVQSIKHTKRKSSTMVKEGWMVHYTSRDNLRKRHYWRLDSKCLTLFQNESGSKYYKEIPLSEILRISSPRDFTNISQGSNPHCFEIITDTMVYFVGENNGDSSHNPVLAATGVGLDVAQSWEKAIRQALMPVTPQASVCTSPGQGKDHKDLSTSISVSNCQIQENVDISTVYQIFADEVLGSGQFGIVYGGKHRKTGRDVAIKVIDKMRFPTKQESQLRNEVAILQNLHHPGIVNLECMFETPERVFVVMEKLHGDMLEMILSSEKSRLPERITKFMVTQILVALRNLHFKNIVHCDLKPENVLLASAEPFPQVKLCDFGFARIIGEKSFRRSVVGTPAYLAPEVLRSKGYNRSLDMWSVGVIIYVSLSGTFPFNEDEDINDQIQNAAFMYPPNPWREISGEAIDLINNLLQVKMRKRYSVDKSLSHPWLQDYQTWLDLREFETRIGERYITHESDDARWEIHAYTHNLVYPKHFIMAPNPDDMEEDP

[3] = molecular target: T2, Serine/threonine-protein kinase D3 (Homo sapiens); details: at 1 µM
[4] = molecular target: T3, cGMP-dependent protein kinase 1 (Homo sapiens) (UniProt Q13976); details: at 0.1 µM
T3 sequence (whole entry): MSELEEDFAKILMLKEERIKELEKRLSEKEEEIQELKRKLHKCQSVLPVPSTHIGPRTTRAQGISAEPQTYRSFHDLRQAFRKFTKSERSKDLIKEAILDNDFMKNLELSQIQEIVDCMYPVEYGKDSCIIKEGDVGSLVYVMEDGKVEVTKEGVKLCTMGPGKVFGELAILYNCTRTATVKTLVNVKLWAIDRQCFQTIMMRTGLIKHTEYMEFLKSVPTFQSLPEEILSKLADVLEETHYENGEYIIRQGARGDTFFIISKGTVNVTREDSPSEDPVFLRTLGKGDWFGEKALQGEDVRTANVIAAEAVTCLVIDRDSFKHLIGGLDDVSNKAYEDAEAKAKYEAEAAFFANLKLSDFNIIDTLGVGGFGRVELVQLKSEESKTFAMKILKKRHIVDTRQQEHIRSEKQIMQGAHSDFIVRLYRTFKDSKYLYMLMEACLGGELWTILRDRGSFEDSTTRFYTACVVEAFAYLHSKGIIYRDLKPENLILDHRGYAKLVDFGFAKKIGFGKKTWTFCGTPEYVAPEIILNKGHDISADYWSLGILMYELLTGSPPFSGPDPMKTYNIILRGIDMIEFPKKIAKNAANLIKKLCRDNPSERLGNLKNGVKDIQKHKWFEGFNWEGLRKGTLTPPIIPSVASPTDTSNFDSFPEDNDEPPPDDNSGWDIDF

[5] = molecular target: T3, cGMP-dependent protein kinase 1 (Homo sapiens); details: at 1 µM
[6] = molecular target: T4, cGMP-dependent protein kinase 2 (Homo sapiens) (UniProt Q13237); details: at 0.1 µM
T4 sequence (whole entry): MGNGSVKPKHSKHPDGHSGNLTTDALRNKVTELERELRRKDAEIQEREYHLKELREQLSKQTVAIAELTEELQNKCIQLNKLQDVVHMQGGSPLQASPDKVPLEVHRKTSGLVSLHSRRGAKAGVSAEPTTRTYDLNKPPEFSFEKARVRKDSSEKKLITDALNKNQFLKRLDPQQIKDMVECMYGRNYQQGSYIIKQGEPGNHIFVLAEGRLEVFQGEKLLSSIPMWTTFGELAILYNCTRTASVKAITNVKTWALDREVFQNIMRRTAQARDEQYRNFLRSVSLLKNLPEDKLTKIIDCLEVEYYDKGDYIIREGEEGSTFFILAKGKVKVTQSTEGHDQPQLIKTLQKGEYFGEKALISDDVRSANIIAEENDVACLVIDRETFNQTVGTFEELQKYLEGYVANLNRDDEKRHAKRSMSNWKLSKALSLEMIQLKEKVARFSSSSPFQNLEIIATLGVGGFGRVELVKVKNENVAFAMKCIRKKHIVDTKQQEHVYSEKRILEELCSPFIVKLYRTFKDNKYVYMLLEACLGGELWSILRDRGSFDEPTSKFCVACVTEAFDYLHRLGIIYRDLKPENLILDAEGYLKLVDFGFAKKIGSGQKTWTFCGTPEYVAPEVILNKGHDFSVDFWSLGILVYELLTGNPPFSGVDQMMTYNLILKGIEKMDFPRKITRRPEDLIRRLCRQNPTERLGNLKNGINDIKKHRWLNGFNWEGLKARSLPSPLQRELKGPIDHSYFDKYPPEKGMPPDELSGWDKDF

[7] = molecular target: T4, cGMP-dependent protein kinase 2 (Homo sapiens); details: at 1 µM
[8] = molecular target: T5, cAMP-dependent protein kinase catalytic subunit PRKX (Homo sapiens) (UniProt P51817); details: at 0.1 µM
T5 sequence (whole entry): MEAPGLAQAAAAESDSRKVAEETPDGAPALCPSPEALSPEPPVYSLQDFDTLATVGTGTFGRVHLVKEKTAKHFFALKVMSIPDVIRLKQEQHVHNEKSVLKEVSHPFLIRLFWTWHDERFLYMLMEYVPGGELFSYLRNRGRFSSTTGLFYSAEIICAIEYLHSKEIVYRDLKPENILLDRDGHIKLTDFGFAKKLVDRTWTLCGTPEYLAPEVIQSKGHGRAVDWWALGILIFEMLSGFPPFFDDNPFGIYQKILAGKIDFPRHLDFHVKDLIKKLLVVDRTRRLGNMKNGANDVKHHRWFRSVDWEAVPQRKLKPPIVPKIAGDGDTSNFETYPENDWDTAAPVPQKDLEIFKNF

[9] = molecular target: T5, cAMP-dependent protein kinase catalytic subunit PRKX (Homo sapiens); details: at 1 µM
[10] = molecular target: Rho-associated protein kinase 1 (Homo sapiens) (UniProt Q13464); details: at 0.1 µM;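 also: values are mean percent inhibition of ROCK1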
Rho-associated protein kinase 1 (Homo sapiens), sequence (Q13464 2-1354 limits assumed): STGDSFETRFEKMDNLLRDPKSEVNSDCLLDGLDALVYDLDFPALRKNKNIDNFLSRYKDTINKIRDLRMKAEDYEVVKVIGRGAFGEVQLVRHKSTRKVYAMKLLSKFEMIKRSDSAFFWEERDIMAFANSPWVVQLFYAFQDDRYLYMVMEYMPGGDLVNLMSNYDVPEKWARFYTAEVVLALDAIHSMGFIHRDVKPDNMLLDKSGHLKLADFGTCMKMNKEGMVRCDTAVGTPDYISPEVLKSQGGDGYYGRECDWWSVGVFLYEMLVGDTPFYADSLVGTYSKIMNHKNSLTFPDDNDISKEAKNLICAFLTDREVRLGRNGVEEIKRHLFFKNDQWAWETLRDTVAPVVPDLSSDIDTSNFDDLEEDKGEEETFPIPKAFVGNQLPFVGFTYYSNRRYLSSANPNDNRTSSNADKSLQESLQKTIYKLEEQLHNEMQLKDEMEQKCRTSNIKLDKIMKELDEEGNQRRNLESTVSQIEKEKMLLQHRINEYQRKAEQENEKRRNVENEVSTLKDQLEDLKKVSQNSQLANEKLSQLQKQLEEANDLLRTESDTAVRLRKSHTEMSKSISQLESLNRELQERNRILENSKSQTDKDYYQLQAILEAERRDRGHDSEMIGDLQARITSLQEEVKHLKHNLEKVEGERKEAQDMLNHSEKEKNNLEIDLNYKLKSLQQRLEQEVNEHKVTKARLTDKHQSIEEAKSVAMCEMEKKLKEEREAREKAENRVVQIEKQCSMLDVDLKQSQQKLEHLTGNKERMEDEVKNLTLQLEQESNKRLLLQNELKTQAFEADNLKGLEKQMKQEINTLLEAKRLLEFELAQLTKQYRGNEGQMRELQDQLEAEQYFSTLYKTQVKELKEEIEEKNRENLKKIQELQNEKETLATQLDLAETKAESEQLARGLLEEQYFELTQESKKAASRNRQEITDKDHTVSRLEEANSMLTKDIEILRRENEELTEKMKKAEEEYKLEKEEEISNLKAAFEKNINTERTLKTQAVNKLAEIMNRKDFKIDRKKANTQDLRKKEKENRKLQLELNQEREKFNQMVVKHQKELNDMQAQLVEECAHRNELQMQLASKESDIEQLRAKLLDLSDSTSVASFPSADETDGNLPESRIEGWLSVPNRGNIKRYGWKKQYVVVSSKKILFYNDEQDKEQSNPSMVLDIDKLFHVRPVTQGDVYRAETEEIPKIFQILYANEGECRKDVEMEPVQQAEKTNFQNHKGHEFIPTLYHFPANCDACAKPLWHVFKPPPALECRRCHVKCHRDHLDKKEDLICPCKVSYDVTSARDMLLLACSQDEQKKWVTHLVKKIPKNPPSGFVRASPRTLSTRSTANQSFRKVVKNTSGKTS

Row | Structure (SMILES) | inhibition [1] | inhibition [2] | inhibition [3] | inhibition [4] | inhibition [5] | inhibition [6] | inhibition [7] | inhibition [8] | inhibition [9] | inhibition [10]
1 | COc1cc(C=NNc2ncnc3c2cnn3-c2ccccc2)ccc1O | 2.86% | 2.52% | 3% | 1.67% | 1.52% | 2.05% | 4.06% | 1.55% | 1.36% | 0.41%
2 | c1cnn2ncc(-c3ccnc(Nc4ccc5c(c4)OCCO5)n3)c2c1 | 38.2% | 7.82% | 50.5% | 4.87% | 18.9% | 1.98% | 8.51% | 1.25% | 2.29% | 1.28%
3 | Fc1cccc(COc2ccc(Nc3ncnc4cc(-c5ccc[nH]5)sc34)cc2Cl)c1 | -2.9% | -1.25% | -2.13% | 3.64% | 4.28% | 2.82% | 2.46% | 2% | 3.5% | 0.2%
4 | O=C(Nc1n[nH]c2nc(-c3ccco3)c(Br)cc12)C1CC1 | 5.03% | 3.1% | 4.81% | 2.39% | 3.36% | 1.15% | 1.85% | 1.8% | -0.27% | 0.16%
5 | NS(=O)(=O)c1ccc(N/N=C2\C(=O)Nc3ccc(C(=O)NCCc4c[nH]cn4)cc32)cc1 | 32.9% | 7.41% | 38.6% | 23.6% | 70.1% | 9.57% | 50.8% | 2.93% | 12.2% | 1.37%
6 | Cc1nn(C)c2cc(N(C)c3ccnc(Nc4cccc(S(N)(=O)=O)c4)n3)ccc12 | 4.2% | 2.9% | 3.56% | 4.25% | 6.59% | 2.42% | 5.81% | 2.89% | 5.35% | 1.17%
7 | COc1cc2ncn(-c3cc(O[C@@H](C)c4ccccc4Cl)c(C(N)=O)s3)c2cc1OC | 2.84% | 4.96% | 4.78% | 3.4% | 4.72% | 4.02% | 5.22% | 3.8% | 3.91% | 2.15%
8 | Fc1cccc(COc2ccc(Nc3ncnc4sc(-c5cccs5)cc34)cc2Cl)c1 | -1.2% | -0.65% | -0.35% | 1.57% | 1.96% | 0.03% | 0.73% | 0.64% | 0.87% | 1.73%
9 | CCN1CCC(CC(=O)Nc2n[nH]c3nc(-c4cccs4)c(Br)cc23)CC1 | -1.32% | -2.16% | -0.88% | -1.47% | -0.36% | -0.23% | 1.17% | -0.98% | 0.48% | 0.12%
10 | CC(C)=Cc1cccc2c1/C(=N/Nc1ccc(S(N)(=O)=O)cc1)C(=O)N2 | 12.2% | 1.39% | 8.68% | 1.14% | 4.69% | 1.13% | 7.29% | 1.11% | 1.36% | 1.3%
11 | CC1=C(C(=O)Nc2ccc3[nH]ncc3c2)C(c2ccc(Cl)c(Cl)c2)CC(=O)N1 (centres undefined) | 5.98% | 1.11% | 9.26% | 10.1% | 50% | 5.19% | 34.7% | 14.8% | 59.2% | 68.6%
12 | CN1CCC(C(=O)Nc2n[nH]c3nnc(-c4ccccc4)cc23)CC1 | 6.42% | 4.65% | 5.47% | 3.6% | 5.14% | 2.49% | 4.4% | 3.15% | 6.09% | 7.45%
13 | COc1cc(C)c(NC(=O)CN(C)C)cc1Nc1nc(Nc2cccc(F)c2C(N)=O)c2cc[nH]c2n1 | 31.9% | 3.99% | 38.4% | 1.52% | 4.26% | 1.95% | 2.22% | -0.65% | -1.72% | 0.5%
14 | CC1=C(C(=O)Nc2ccc3[nH]ncc3c2)C(c2ccc3ccccc3c2)CC(=O)N1 (centres undefined) | 6.67% | 3.48% | 8.7% | 12.8% | 53.3% | 12.6% | 53.3% | 33.7% | 75.3% | –
15 | Nc1ncnc2occ(-c3ccc(NC(=O)Nc4cc(C(F)(F)F)cc(C(F)(F)F)c4)cc3)c12 | 1.29% | 1.47% | 1.15% | 1.23% | 1.54% | 0.73% | 1.97% | -0.03% | -3.64% | 6.3%
16 | Cc1cc(O)cc(C)c1/C=C/c1cncc(-c2nn[nH]n2)c1 | 4.1% | 2.66% | 4.77% | 2.15% | 4.8% | 2.47% | 3.8% | 1.59% | 1.75% | 1.38%
17 | [O-][S+]1CCN(Cc2ccc(-c3ccc4ncnc(Nc5ccc(OCc6ccccc6)c(F)c5)c4c3)o2)CC1 | 4.32% | 2.88% | 3.26% | 1.05% | 3.37% | 0.25% | 2.79% | 0.09% | -1.73% | -0.61%
